CHX counter: counter-screen for Shiga toxin inhibitors: cycloheximide protein synthesis inhibition. cell reporter, cycloheximide protein synthesis inhibition counterscreen. max response, %. actives 12% (n = 300,000). AID 2314; in the data active = max response mostly above about 13%, no sharp cut-off; inactive = mostly below about 14%; also: read at 38.3 µM for the half of the compounds with a filed dose
VACV Venus inh: inhibitors of vaccinia virus (Venus reporter); Vaccinia virus Venus reporter expression, fluorescence; Potency, µM (highest dose often 36.5 µM), most hits filed as inhibitors; actives 0.46% (n = 330,000); AID 720580; calls by dose curve; tested in A549 cells; also: nearly all actives have a fitted effect of over 30% in size
Vaccinia mCherry: vaccinia inhibition (mCherry reporter); Vaccinia virus mCherry reporter infection, fluorescence; Potency, µM (top dose mostly 36.5 µM), hits mostly inhibitors; actives 0.63% (n = 310,000); AID 720579; calls by dose curve; tested in A549 cells; also: nearly all actives have a fitted effect of over 35% in size
Lassa entry inh: blocks Lassa virus binding to or entry into cells; Lassa virus pseudotype entry inhibition, cell reporter; Potency, µM (series often up to 37.9 µM), most hits filed as inhibitors; actives 1.2% (n = 300,000); AID 540256; calls by dose curve; tested in HEK293 cells; also: nearly all actives have a fitted effect of over 50% in size
Shiga toxin inh: blocks Shiga toxin action in Vero cells; Vero cells, Shiga toxin protein synthesis inhibition reporter; inhibition, % at 38.7 µM; actives 9.2% (n = 290,000); in the data active = inhibition mostly above about 28%, no sharp cut-off; inactive = mostly below about 43%
MARV entry inh: inhibitors of Marburg virus binding or cell entry | Marburg virus pseudotyped entry inhibition, cell reporter | Potency, µM (highest dose often 37.8 µM), most hits filed as inhibitors | actives 1.8% (n = 300,000) | AID 540276; calls by dose curve; tested in HEK293 cells
Each line names hits and unclear results; the compound was inactive in the other large screens. Shown is part of a subset that was picked to be rich in hits.

CC(C)CC(=O)Nc1cc2nn(-c3ccccc3)nc2cc1Cl	CHX counter 74, Lassa entry inh inconclusive, Shiga toxin inh 115, MARV entry inh inconclusive (no result: VACV Venus inh, Vaccinia mCherry)
Cc1ccc(NC2=C(Cl)C(=O)c3ccccc3C2=O)cc1	CHX counter 24.8, Lassa entry inh 12.6µM, Shiga toxin inh 70.2, MARV entry inh inconclusive
Cc1cc(C)cc(S(=O)(=O)Nc2cccc(-c3ccc(N4CCOCC4)nn3)c2)c1	none (no result: CHX counter, Shiga toxin inh, MARV entry inh)
Cc1ccc(-c2csc3nc(CN(C)Cc4ccccc4)[nH]c(=O)c23)cc1	MARV entry inh inconclusive
Cc1ccc(-n2c(SCC(=O)NNC(=S)Nc3ccccc3)nc3ccccc3c2=O)cc1	MARV entry inh 8.91µM
COc1ccc(Nc2oc(COc3ccc(OC)cc3)nc2C#N)cc1	Lassa entry inh inconclusive, MARV entry inh 6.5µM (no result: VACV Venus inh, Vaccinia mCherry)
COc1cc(OC)cc(C(=O)NC(=S)NCCc2ccccc2)c1	CHX counter 14.1 (no result: VACV Venus inh, Vaccinia mCherry)
CN1CCN(C(=O)CCN2C(=O)/C(=C/c3cccc(Br)c3)SC2=S)CC1	Vaccinia mCherry inconclusive, MARV entry inh inconclusive
O=C(NCCCN1CCOCC1)c1cc(-c2ccc(O)cc2)on1	none (no result: Lassa entry inh, MARV entry inh)
CCC1=C(CC2NCCc3ccccc32)CC2c3cc(OC)c(OC)cc3CCN2C1 (configuration not stated)	VACV Venus inh 3.5µM, Vaccinia mCherry 3.5µM, Lassa entry inh inconclusive, MARV entry inh inconclusive (no result: CHX counter, Shiga toxin inh)
CC(=O)c1cccc(NC(=O)c2ccc3nc(C(C)C)oc3c2)c1	none (no result: CHX counter, Shiga toxin inh, MARV entry inh)
Cc1cc(N/N=C/c2ccc(O)cc2O)nc(-n2nc(C)cc2C)n1	VACV Venus inh inconclusive, Vaccinia mCherry inconclusive, Lassa entry inh 7.3µM, MARV entry inh 3.7µM
Cc1ccc(-c2nc(S(=O)(=O)c3ccccc3)c(N3CCN(c4ccccc4)CC3)o2)cc1	none (no result: CHX counter, Shiga toxin inh)
CCOC(=O)N/N=C\c1cccc(OC)c1	CHX counter 42, Shiga toxin inh 72
Cc1ccc(S(=O)(=O)N2CCCCC2)cc1NC(=O)c1ccc2c(=O)n3c(nc2c1)CCCCC3	Lassa entry inh 16µM, MARV entry inh inconclusive (no result: VACV Venus inh, Vaccinia mCherry)
NC(=O)c1c(-c2ccc(Cl)cc2Cl)csc1NC(=O)Cc1ccccc1	CHX counter 16, VACV Venus inh inconclusive, MARV entry inh inconclusive
COc1ccc(CCNC(=O)c2cc(COc3c(F)cccc3F)on2)c(OC)c1	CHX counter 37.2, Shiga toxin inh 70.0
Nc1ccc(C(=O)OCC(=O)Nc2ccc3c(c2)OCO3)cc1[N+](=O)[O-]	CHX counter 20, MARV entry inh inconclusive
CCOc1ccccc1C1CC(c2ccc(Br)cc2)Nc2nc(N)nn21 (configuration not stated)	Lassa entry inh inconclusive, MARV entry inh inconclusive (no result: VACV Venus inh, Vaccinia mCherry)
Cc1csc2nc(COc3ccc(NC(=O)C(C)C)cc3)cc(=O)n12	MARV entry inh inconclusive (no result: CHX counter, Shiga toxin inh)
Cc1nc(-c2ccc(Cl)cc2)sc1C1(C)CC(c2cccnc2)=NO1 (configuration not stated)	CHX counter 112, Vaccinia mCherry inconclusive, Shiga toxin inh 80 (no result: Lassa entry inh, MARV entry inh)
CCOC(=O)C1(CC2CCCCO2)CCN(C(=O)Nc2ccc(C)c(C)c2)CC1 (configuration not stated)	none
Cc1cc(C)c(NC(=O)c2ccoc2C)c(C)c1	none
CCn1c(=O)c2sccc2n2c(CCCC(=O)Nc3ccc(OC)c(OC)c3)nnc12	none (no result: CHX counter, Shiga toxin inh, MARV entry inh)
Cc1cccc(CNC(=O)C2CCN(S(=O)(=O)c3cccc4nonc34)CC2)c1	none (no result: CHX counter, Shiga toxin inh, MARV entry inh)
COc1cccc(OCc2nnc(-c3cccs3)o2)c1	CHX counter 33, Shiga toxin inh 33 (no result: VACV Venus inh, Vaccinia mCherry, Lassa entry inh, MARV entry inh)
COCCC1CCCCN1Cc1nc(N2CCCC2)c2cc(OC)c(OC)cc2n1 (configuration not stated)	none (no result: CHX counter, Lassa entry inh, Shiga toxin inh, MARV entry inh)
CCOC(=O)c1c(C)nc2sc(C(=O)Nc3ccccc3)c(N)c2c1-c1ccc(OC)cc1	VACV Venus inh inconclusive, Lassa entry inh 8.9µM, MARV entry inh inconclusive (no result: Vaccinia mCherry)
Cc1noc(N)c1C(=O)Nc1ccccc1F	VACV Venus inh 7.9µM
Cc1ccc(C(=O)n2ncn(C)c2=S)cc1	none (no result: VACV Venus inh, Vaccinia mCherry, Lassa entry inh, MARV entry inh)
CCOC(=O)c1cc(C)n(CCCN2CCOCC2)c1C	none
COc1ccc(C(=O)O/N=C2\CCS(=O)(=O)c3sccc32)cc1	none (no result: VACV Venus inh, Vaccinia mCherry, Lassa entry inh, MARV entry inh)
CCC1CCCCN1CCCNC(=O)c1ccc2nc(N3CCC(C)CC3)sc2c1 (configuration not stated)	CHX counter 29, Shiga toxin inh 90 (no result: VACV Venus inh, Vaccinia mCherry, Lassa entry inh, MARV entry inh)
O=C(Nc1nc2ccccc2[nH]1)c1cccc(Br)c1	CHX counter 20, Shiga toxin inh 82, MARV entry inh inconclusive
Cc1ccc(C(=O)O/N=C(\c2ccccc2)c2ccncc2)cc1	MARV entry inh inconclusive
COc1ccc(NC(=S)Nc2ccc3nsnc3c2)cc1	CHX counter 41, MARV entry inh inconclusive
O=S1(=O)CCN(Cc2ccccn2)CC1	none (no result: Lassa entry inh, MARV entry inh)
Cc1nn(C2CCS(=O)(=O)C2)c(C)c1CN(C)C(=O)c1ccc(F)cc1 (configuration not stated)	none (no result: CHX counter, Lassa entry inh, Shiga toxin inh, MARV entry inh)
OC(c1cccnc1)c1ccc2c(c1)CN(Cc1ccc(-c3ccccc3Cl)o1)CCO2 (configuration not stated)	none (no result: CHX counter, Lassa entry inh, Shiga toxin inh, MARV entry inh)
Cc1ccc(CC(=O)NCc2ccc(F)cc2)cc1	CHX counter 11, MARV entry inh inconclusive
C=C(C)C(=O)Oc1ccc(N2C(=O)CCC2=O)cc1	CHX counter 17 (no result: VACV Venus inh, Vaccinia mCherry, Lassa entry inh, MARV entry inh)
Cc1cc(Cl)ccc1Oc1nccc(N(C)C)c1C#N	CHX counter 14, Vaccinia mCherry inconclusive, Lassa entry inh inconclusive, MARV entry inh inconclusive
O=C(Nc1cccc(C(F)(F)F)c1)c1cc(-c2ccc(Cl)s2)nc2ccccc12	none (no result: CHX counter, Shiga toxin inh)
O=C1N[C@@H](Cc2ccccc2)COC(=O)[C@@H](Cc2ccc(F)cc2)CC/C=C/C[C@@H]1CC(=O)N(CCO)Cc1ccccc1	VACV Venus inh inconclusive, Vaccinia mCherry 10µM (no result: CHX counter, Lassa entry inh, Shiga toxin inh, MARV entry inh)
CCCn1c(-c2ccc(F)cc2)cnc1SCC(=O)O	none
Cc1cccc(NC(=O)CN2CCN(C(=O)c3c(C)nn(Cc4ccccc4)c3C)CC2)c1C	none (no result: CHX counter, Shiga toxin inh)
O=C(C1CC1)N1c2ccccc2Sc2ccccc21	Lassa entry inh inconclusive, MARV entry inh inconclusive
C=CCNC(=O)C(=O)Nc1cc2c3c(c1)CCC(=O)N3CCC2	none (no result: VACV Venus inh, Vaccinia mCherry, Lassa entry inh, MARV entry inh)
Cc1ccc(NC2=C(N3CCOCC3)C(=O)c3ccccc3C2=O)cc1	CHX counter 47.1, Lassa entry inh inconclusive, Shiga toxin inh 71.7, MARV entry inh inconclusive
COc1ccc(-c2nc3ccccc3s2)cc1NC(=O)COc1cccc(C)c1	CHX counter 54, Shiga toxin inh 71
Cc1ccccc1NC(=O)COC(=O)c1cc(=O)c2ccccc2o1	none (no result: VACV Venus inh, Vaccinia mCherry, Lassa entry inh, MARV entry inh)
Nc1nc(-c2ccc(Cl)cc2)cc(C(F)(F)F)n1	Lassa entry inh inconclusive
CCOC(=O)c1oc2ccccc2c1N	CHX counter 27, Shiga toxin inh 67
COc1cccc(CN2C(=O)NC(C)(C3CCN(Cc4cc(F)cc(F)c4)CC3)C2=O)c1OC (configuration not stated)	none (no result: CHX counter, Lassa entry inh, Shiga toxin inh, MARV entry inh)
FC(F)(F)c1nnc(-c2ccccc2)nc1Sc1ccc(Cl)cc1	Lassa entry inh inconclusive, MARV entry inh 15µM (no result: VACV Venus inh, Vaccinia mCherry)
CCOC(=O)c1ccc(NC(=S)N(CCCN2CCN(C)CC2)Cc2cccs2)cc1	MARV entry inh inconclusive (no result: Lassa entry inh)
Cn1c(=O)c2c(ncn2CC(COCc2ccc(Cl)cc2)OCc2ccc(Cl)cc2)n(C)c1=O (configuration not stated)	VACV Venus inh inconclusive, Lassa entry inh inconclusive, MARV entry inh 7.9µM (no result: Vaccinia mCherry)
O=C(N/N=C1\CCS(=O)(=O)c2ccc(F)cc21)c1ccc(O)cc1	none (no result: VACV Venus inh, Vaccinia mCherry, Lassa entry inh, MARV entry inh)

Compound activity (PubChem)
